In the library only some 17% were active in any assay of this set; here they are far more common.
TDP1 cell CPT: growth inhibition of DT40 Tdp1-/-;hTDP1 cells with camptothecin (screen for TDP1 inhibitors); hit rate 12% among 420,000; chicken DT40 Tdp1-/-;hTDP1 cells + 20 nM CPT, ATP luminescence, 48 h; Potency, µM (titrated, usually from 46.2 µM), inactives show at the top dose activity change, negative = growth inhibition, most hits filed as inhibitors; note: % is set by controls: 0 for no effect and ±100 for the full control effect; nearly all actives have a fitted effect of over 55% in size
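Cell growth measured by CellTiter-Glo luminescence after a minimum 48 h, 37 C compound exposure with 20 nM CPT in Tdp1-knockout DT40 cells stably expressing hTDP1, seeded 400/well; qHTS titration format.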
ATXN2 expr inh: inhibitors of ATXN2 expression. HEK-293 ATXN2-luciferase reporter, luminescence, 24 h. Potency, µM (doses to about 57 µM), for the others: at the highest dose activity change, negative = inhibition, most hits filed as inhibitors. hit rate 0.72% among 360,000. AID 1745845; note: % is set by controls: 0 for no effect and ±100 for the full control effect; nearly all actives have a fitted effect of over 55% in size
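ATXN2-luciferase reporter cells (luciferase flanked by upstream and downstream ATXN2 gene portions) were treated 24 h at 37 °C with compounds at up to 57 uM. SteadyGlo luminescence gave expression; GF-AFC fluorescence gave viability.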
HepG2 viability: HepG2 cytotoxicity, counter-screen for TGF-b inhibitors. HepG2 CAGA-GFP viability, ATP luminescence, 18 h. hit rate 0.76% among 410,000. AID 588856. Potency, µM (doses to about 46.1 µM), inactives show at the highest dose activity change, negative = cytotoxicity, usual class: cytotoxic
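HepG2 CAGA-GFP cells (1000/well, DMEM with 1% FBS) received compound, then TGF-beta at 500 pg/mL final, and were incubated 18 hours at 37 degrees C. Viability was read by CellTiter-Glo luminescence. Media-only wells were set as complete cell-killing and DMSO as no toxicity.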
ATXN viability: reduces viability in counter-screen for ATXN expression inhibitors | AID 651635 | S2 cells (HEK-293 line with an ATXN2-luciferase reporter) viability, CellTiter-Fluor protease fluorescence, 24 h | hit rate 0.49% among 400,000 | Potency, µM (doses to about 56.7 µM), most hits filed as cytotoxic; note: nearly all actives have a fitted effect of over 40% in size
TGFb inhibitor: blocks TGF-b signaling | HepG2 CAGA-GFP TGF-b/SMAD3 reporter, GFP fluorescence, 18 h; TGF-beta stimulated, 500 pg/mL final | Potency, µM (top dose mostly 46.1 µM), without a hit: at the top dose activity, negative = inhibition, actives largely listed as inhibitors | hit rate 1.2% among 410,000; note: % is set by controls: 0 for no effect and ±100 for the full control effect; nearly all actives have a fitted effect of over 65% in size
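HEPG2 CAGA-GFP, 1000 cells/well; 2 h settle, 37 C; cpd via pin tool; TGF-b 500 pg/mL final; 18 h, 37 C; GFP imaging ex488/em500-530; %Activity normalised to -TGF-b and +DMSO controls; CRC fit, curve class.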
DT40 TDP1 no CPT: qHTS for Inhibitors of human tyrosyl-DNA phosphodiesterase 1 (TDP1): qHTS in cells in absence of CPT. DT40 Tdp1-/- hTDP1 cells, no CPT, ATP luminescence, 48 h. Potency, µM (doses to about 46.2 µM), for the others: at the top dose activity change, negative = growth inhibition, most hits filed as inhibitors. hit rate 15% among 420,000; note: % is set by controls: 0 for no effect and ±100 for the full control effect; nearly all actives have a fitted effect of over 55% in size
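Chicken DT40 Tdp1-/- cells stably complemented with human TDP1 were seeded at 400 cells/well with DMSO in place of 20 nM camptothecin. After compound pinning, cells grew at least 48 hr at 37 °C; viability read by CellTiter-Glo luminescence.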
Starred values were filed as active, the others as inactive. Calls come from the whole dose curve; as a rule, active = well fitted curve in the direction sought with a large enough effect; inconclusive = small, poorly fitted or top-dose-only effect, or another doubt; inactive = no such curve, though single readings can be large; an effect the other way counts as inactive or inconclusive. Potency is the fitted concentration of half-maximal effect.

CCOc1ccccc1-c1noc(CCC(=O)NC2CCCCC2)n1 was read as TDP1 cell CPT -1.5%, ATXN2 expr inh -4.9%, HepG2 viability 9.7%, ATXN viability inactive, TGFb inhibitor 10.9% and DT40 TDP1 no CPT -27.9%.
For COc1ccc(NC(=O)Nc2sc3nc4n(c(=O)c3c2C)CCC(C)CC4)cc1OC (centres undefined) the results were TDP1 cell CPT inconclusive, ATXN2 expr inh inconclusive, HepG2 viability -28.5%, ATXN viability inconclusive, TGFb inhibitor 29.5% and DT40 TDP1 no CPT inconclusive.
For C=CCN1C(=O)C(O)(CC(=O)c2ccco2)c2cc(Br)ccc21 (centres undefined) the results were TDP1 cell CPT 2.31µM*, ATXN2 expr inh -9.7%, HepG2 viability 1.7%, ATXN viability inactive, TGFb inhibitor inconclusive and DT40 TDP1 no CPT 5.17µM*.
Screening O=C(Nc1cccs1)Nc1c(F)c(F)c(F)c(F)c1F returned TDP1 cell CPT 20.6µM*, ATXN2 expr inh -7.4%, HepG2 viability -22.5%, ATXN viability inactive, TGFb inhibitor -18.9% and DT40 TDP1 no CPT 16.4µM*.
CCCN(CCC)CCCNC(=O)c1nn(C)c2c1CS(=O)(=O)c1ccccc1-2 was read as TDP1 cell CPT 8.1%, ATXN2 expr inh 3.6%, HepG2 viability -2.1%, ATXN viability inactive, TGFb inhibitor 31.6% and DT40 TDP1 no CPT -3.0%.
For O=C(O)c1ccccc1C(=O)Nc1ccc(Br)c(C(F)(F)F)c1 the results were TDP1 cell CPT -4.8%, HepG2 viability -9.2%, ATXN viability inactive, TGFb inhibitor 0.3% and DT40 TDP1 no CPT -1.4%.
Screening CCCCn1c(N)c(N(CC(C)C)C(=O)CC2CCCCC2)c(=O)[nH]c1=O returned TDP1 cell CPT -2.4%, ATXN2 expr inh -13.2%, HepG2 viability 9.1%, ATXN viability inactive, TGFb inhibitor 14.7% and DT40 TDP1 no CPT -8.7%.
Screening COc1ccc(C2Nc3ccccc3-n3c(-c4ccccc4)c4c(=O)n(C)c(=O)n(C)c4c32)cc1 (centres undefined) returned TDP1 cell CPT 16.4µM*, ATXN2 expr inh -3.7%, HepG2 viability -40.4%, ATXN viability inactive, TGFb inhibitor -5.3% and DT40 TDP1 no CPT inconclusive.
For Cc1cccc(NC(=O)c2ccc3oc(=O)c(S(=O)(=O)c4ccc(F)cc4)cc3c2)c1C the results were TDP1 cell CPT -13.3%, ATXN2 expr inh -1.6%, HepG2 viability -8.0%, ATXN viability inactive, TGFb inhibitor 0.7% and DT40 TDP1 no CPT inconclusive.
Cc1ccc(-c2nn(CC(=O)NCc3cc(-c4nn(C)c(=O)c5ccccc45)ccc3C)c(=O)c3ccccc23)cc1 was read as TDP1 cell CPT 14.6µM*, ATXN2 expr inh 11.2µM*, HepG2 viability 3.55µM*, ATXN viability 12.6µM*, TGFb inhibitor -0.2% and DT40 TDP1 no CPT 13µM*.
For O=C(COc1ccc(Cl)cc1Br)OCC(=O)c1ccc[nH]1 the results were TDP1 cell CPT -0.7%, HepG2 viability -15.4%, ATXN viability inactive, TGFb inhibitor -6.0% and DT40 TDP1 no CPT -0.2%.
`CCN(CC)S(=O)(=O)c1ccc(-n2cnc3cc(C)c(C)cc32)nc1` gave TDP1 cell CPT inconclusive, ATXN2 expr inh -21.8%, HepG2 viability -8.0%, ATXN viability inactive, TGFb inhibitor -0.2% and DT40 TDP1 no CPT inconclusive.
`COc1ccc(-c2cc(C(=O)NCC(c3ccccc3)N(C)C)c3ccccc3n2)cc1OC` (centres undefined) gave TDP1 cell CPT inconclusive, ATXN2 expr inh 1.2%, HepG2 viability -28.1%, ATXN viability inconclusive, TGFb inhibitor 1.6% and DT40 TDP1 no CPT inconclusive.
Cc1ccc(-n2nc(-c3ccccc3)cc2Nc2ccccc2N)cc1 was read as TDP1 cell CPT -8.9%, ATXN2 expr inh -13.4%, HepG2 viability -8.0%, ATXN viability inactive, TGFb inhibitor 6.8% and DT40 TDP1 no CPT -15.8%.
`CSCCC(NC(=O)c1ccccc1Br)C(=O)NCCCn1nc(C)cc1C` (centres undefined) gave TDP1 cell CPT -1.7%, ATXN2 expr inh -1.3%, HepG2 viability 0.4%, ATXN viability inactive, TGFb inhibitor -1.8% and DT40 TDP1 no CPT -0.5%.
`Cc1ccc(-c2nnn(CC(=O)N(Cc3cccs3)C(C(=O)NC3CCCCC3)c3ccco3)n2)o1` (centres undefined) gave TDP1 cell CPT 25.9µM*, ATXN2 expr inh -11.2%, HepG2 viability -13.5%, ATXN viability inactive, TGFb inhibitor 7.6% and DT40 TDP1 no CPT 23.1µM*.
CN(C)c1ccnc2sc3c(NCC(O)CO)ncnc3c12 (centres undefined) was read as TDP1 cell CPT -5.5%, HepG2 viability -3.5%, ATXN viability inactive, TGFb inhibitor 3.9% and DT40 TDP1 no CPT inconclusive.
For CNC(=O)c1ccc(CSc2nc3cccnc3n2Cc2cccc(F)c2)cc1 the results were TDP1 cell CPT 3.66µM*, ATXN2 expr inh -3.3%, HepG2 viability -62.4%, ATXN viability inactive, TGFb inhibitor -26.7% and DT40 TDP1 no CPT 18.4µM*.
CCN(C(=O)C1CCC(CNS(=O)(=O)c2cccc3nsnc23)CC1)c1ccc(C)c(C)c1 (centres undefined) was read as TDP1 cell CPT inconclusive, ATXN2 expr inh 2.8%, HepG2 viability 9.1%, ATXN viability inactive, TGFb inhibitor 0.3% and DT40 TDP1 no CPT 25.9µM*.
For CNc1ccc(Br)cc(C(=O)/C=C/c2cccc(OC)c2OC)c1=O the results were TDP1 cell CPT -13.4%, HepG2 viability -8.0%, TGFb inhibitor -1.6% and DT40 TDP1 no CPT 1.2%.
Screening Cc1cc2oc3ccc(NCCCn4ccnc4)cc3c(=O)c2cc1C returned TDP1 cell CPT inconclusive, ATXN2 expr inh 0.0%, HepG2 viability -33.5%, ATXN viability inactive, TGFb inhibitor 102.6% and DT40 TDP1 no CPT 14.6µM*.
COc1ccc(CC(=O)Nc2cccc(SC)c2)cc1OC was read as TDP1 cell CPT 11.6µM*, ATXN2 expr inh 0.1%, HepG2 viability -1.0%, ATXN viability inactive, TGFb inhibitor -7.6% and DT40 TDP1 no CPT 9.2µM*.
O=C(COc1ccc(Cl)cc1)N1N=C(c2cccs2)CC1c1ccco1 (centres undefined) was read as TDP1 cell CPT 25.9µM*, ATXN2 expr inh 3.8%, HepG2 viability -14.9%, ATXN viability inactive, TGFb inhibitor -3.0% and DT40 TDP1 no CPT 16.4µM*.
For O=C(/C=C/c1ccccc1)NC(=S)NNC(=O)Cc1cccs1 the results were TDP1 cell CPT inconclusive, ATXN2 expr inh -19.5%, HepG2 viability -9.7%, ATXN viability inactive, TGFb inhibitor -26.1% and DT40 TDP1 no CPT 18.4µM*.
`C=CCNC(=O)C1CC2Cn3c(nc4cc(Cl)c(Cl)cc43)C2N1C` (centres undefined) gave TDP1 cell CPT -15.5%, ATXN2 expr inh 14.5%, HepG2 viability 1.9%, ATXN viability inactive, TGFb inhibitor -0.9% and DT40 TDP1 no CPT -17.7%.

Assay outcomes deposited in PubChem by National Center for Advancing Translational Sciences (NCATS).
